Experimental data from the supplement of paper PMC10037445.
Values joined by “and” are separate entries in the source; they are usually repeats but may differ in a detail not shown here. Equal values may be shown once. The full ranking holds about 2,900 compounds; the median of “NF-kB SEAP reporter activity, fold change vs agonist alone” is about 0.99, and the highest 2% start at about 2.6. The entries come from a sample that favours the highest values as a whole.

Assays:
RAW-Dual [1] = experiment: NF-kB SEAP reporter activity, fold change vs agonist alone; cytotoxicity flag (confluency mask): not cytotoxic; higher = enhanced NF-kB activity
Method in brief: (§1)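 Library stock was pin-tooled at 50 nL into 384-well plates of RAW-Dual macrophages (50,000 cells/well, DMEM), followed 1 h later by a PRR agonist, and the cells were kept at 37 °C, 5% CO2. Supernatant collected after 20 hours was read for IRF by QuantiLuc luminescence and for NF-κB by QuantiBlue absorbance at 620 nm. Reporter activity is fold change over agonist-alone wells, and a well counted as cytotoxic when its IncuCyte confluency was below 70% of agonist controls in both mask sets.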

RAW-Dual [2] = experiment: NF-kB SEAP reporter activity, fold change vs agonist alone; higher = enhanced NF-kB activity
Method in brief: as §1

RAW-Dual [3] = experiment: NF-kB SEAP reporter activity, fold change vs agonist alone; cytotoxicity flag (confluency mask): cytotoxic (confluency <70% of control); higher = enhanced NF-kB activity
Method in brief: as §1

[4] = agonist: ODN 1826 (TLR9) 0.5 ug/mL
[5] = agonist: Pam2CSK4 (TLR2/6) 0.1 ug/mL
[6] = agonist: Pam3CSK4 (TLR2/1) 0.1 ug/mL
[7] = library stock concentration (final ~1000-fold dilution): 10 mM, cytotoxicity flag (confluency mask): not cytotoxic, agonist: Imiquimod (TLR7) […]
[8] = library stock concentration (final ~1000-fold dilution): 10 mM, cytotoxicity flag (confluency mask): not cytotoxic, agonist: MPLA (TLR4) […]
[9] = library stock concentration (final ~1000-fold dilution): 10 mM, cytotoxicity flag (confluency mask): cytotoxic (confluency <70% of control), agonist: MPLA (TLR4) […]

O=C(OCC1OC(OC(=O)c2cc(O)c(O)c(OC(=O)c3cc(O)c(O)c(O)c3)c2)C(OC(=O)c2cc(O)c(O)c(OC(=O)c3cc(O)c(O)c(O)c3)c2)C(OC(=O)c2cc(O)c(O)c(OC(=O)c3cc(O)c(O)c(O)c3)c2)C1OC(=O)c1cc(O)c(O)c(OC(=O)c2cc(O)c(O)c(O)c2)c1)c1cc(O)c(O)c(OC(=O)c2cc(O)c(O)c(O)c2)c1 (stereo unspecified) (library stock concentration (final ~1000-fold dilution): 10 mM)
NF-kB SEAP reporter activity (RAW-Dual [1]; agonist: LPS (TLR4) 0.1 ug/mL): 1.25
NF-kB SEAP reporter activity (RAW-Dual [1]; [4]): 0.116
NF-kB SEAP reporter activity (RAW-Dual [1]; [5]): 1.04
NF-kB SEAP reporter activity (RAW-Dual [1]; [6]): 0.185

O=C(OCC1OC(OC(=O)c2cc(O)c(O)c(OC(=O)c3cc(O)c(O)c(O)c3)c2)C(OC(=O)c2cc(O)c(O)c(OC(=O)c3cc(O)c(O)c(O)c3)c2)C(OC(=O)c2cc(O)c(O)c(OC(=O)c3cc(O)c(O)c(O)c3)c2)C1OC(=O)c1cc(O)c(O)c(OC(=O)c2cc(O)c(O)c(O)c2)c1)c1cc(O)c(O)c(OC(=O)c2cc(O)c(O)c(O)c2)c1 (stereo unspecified)
NF-kB SEAP reporter activity (RAW-Dual [2]; [7]): 0.144
NF-kB SEAP reporter activity (RAW-Dual [2]; [8]): 0.319

C=CC1CC1(NC(=O)C1CC(Oc2ncc(OC)c3ccc(Cl)cc23)CN1C(=O)C(NC(=O)OC(C)(C)C)C(C)(C)C)C(=O)NS(=O)(=O)C1CC1 (stereo unspecified) (library stock concentration (final ~1000-fold dilution): 10 mM)
NF-kB SEAP reporter activity (RAW-Dual [3]; agonist: LPS (TLR4) 0.1 ug/mL): 1.1
NF-kB SEAP reporter activity (RAW-Dual [3]; [4]): 0.915
NF-kB SEAP reporter activity (RAW-Dual [3]; [5]): 0.518
NF-kB SEAP reporter activity (RAW-Dual [3]; [6]): 0.508

C=CC1CC1(NC(=O)C1CC(Oc2ncc(OC)c3ccc(Cl)cc23)CN1C(=O)C(NC(=O)OC(C)(C)C)C(C)(C)C)C(=O)NS(=O)(=O)C1CC1 (stereo unspecified)
NF-kB SEAP reporter activity (RAW-Dual [2]; [9]): 1.06

Cc1cc(Nc2cc(N3CCN(C)CC3)nc(/C=C/c3ccccc3)n2)n[nH]1.O=C(O)C(O)C(O)C(=O)O
NF-kB SEAP reporter activity (RAW-Dual [2]; [7]): 0.89
NF-kB SEAP reporter activity (RAW-Dual [2]; [8]): 0.85

Cc1cc(Nc2cc(N3CCN(C)CC3)nc(/C=C/c3ccccc3)n2)n[nH]1.O=C(O)C(O)C(O)C(=O)O (library stock concentration (final ~1000-fold dilution): 10 mM)
NF-kB SEAP reporter activity (RAW-Dual [1]; agonist: LPS (TLR4) 0.1 ug/mL): 0.407
NF-kB SEAP reporter activity (RAW-Dual [1]; [4]): 0.191
NF-kB SEAP reporter activity (RAW-Dual [1]; [5]): 0.297
NF-kB SEAP reporter activity (RAW-Dual [1]; [6]): 0.279

CNC(C)C(=O)NC(C(=O)N1CCCC1c1nc(C(=O)c2ccc(F)cc2)cs1)C1CCCCC1 (stereo unspecified)
NF-kB SEAP reporter activity (RAW-Dual [2]; library stock concentration (final ~1000-fold dilution): 10 mM, cytotoxicity flag (confluency mask): cytotoxic (confluency <70% of control), agonist: Imiquimod (TLR7) […]): 1.16
NF-kB SEAP reporter activity (RAW-Dual [2]; [9]): 0.714

CNC(C)C(=O)NC(C(=O)N1CCCC1c1nc(C(=O)c2ccc(F)cc2)cs1)C1CCCCC1 (stereo unspecified) (library stock concentration (final ~1000-fold dilution): 10 mM)
NF-kB SEAP reporter activity (RAW-Dual [3]; agonist: LPS (TLR4) 0.1 ug/mL): 0.436
NF-kB SEAP reporter activity (RAW-Dual [3]; [4]): 0.764
NF-kB SEAP reporter activity (RAW-Dual [3]; [5]): 0.902
NF-kB SEAP reporter activity (RAW-Dual [3]; [6]): 0.517

O=c1cc(-c2ccc(O)cc2)oc2cccc(O)c12
NF-kB SEAP reporter activity (RAW-Dual [2]; [7]): 1.07
NF-kB SEAP reporter activity (RAW-Dual [2]; [8]): 1.37

O=c1cc(-c2ccc(O)cc2)oc2cccc(O)c12 (library stock concentration (final ~1000-fold dilution): 10 mM)
NF-kB SEAP reporter activity (RAW-Dual [1]; agonist: LPS (TLR4) 0.1 ug/mL): 1.55
NF-kB SEAP reporter activity (RAW-Dual [1]; [4]): 1.15
NF-kB SEAP reporter activity (RAW-Dual [1]; [5]): 1.09
NF-kB SEAP reporter activity (RAW-Dual [1]; [6]): 1.82

O=C(O)CSc1nnc(Br)n1-c1ccc(C2CC2)c2ccccc12 (library stock concentration (final ~1000-fold dilution): 10 mM)
NF-kB SEAP reporter activity (RAW-Dual [1]; agonist: LPS (TLR4) 0.1 ug/mL): 1.32
NF-kB SEAP reporter activity (RAW-Dual [1]; [4]): 1.01
NF-kB SEAP reporter activity (RAW-Dual [1]; [5]): 1.24
NF-kB SEAP reporter activity (RAW-Dual [1]; [6]): 1.18

O=C(O)CSc1nnc(Br)n1-c1ccc(C2CC2)c2ccccc12
NF-kB SEAP reporter activity (RAW-Dual [2]; [8]): 0.983

CC(C)(C)C(=O)Oc1ccc(S(=O)(=O)Nc2ccccc2C(=O)NCC(=O)O)cc1
NF-kB SEAP reporter activity (RAW-Dual [2]; [7]): 0.966

O=C(O)CSc1cc(NS(=O)(=O)c2ccc(Br)cc2)c2ccccc2c1O
NF-kB SEAP reporter activity (RAW-Dual [2]; [7]): 1.12
NF-kB SEAP reporter activity (RAW-Dual [2]; [8]): 2.21

CC(C)(C)C(=O)Oc1ccc(S(=O)(=O)Nc2ccccc2C(=O)NCC(=O)O)cc1 (library stock concentration (final ~1000-fold dilution): 10 mM)
NF-kB SEAP reporter activity (RAW-Dual [1]; agonist: LPS (TLR4) 0.1 ug/mL): 1.36 and 1.08
NF-kB SEAP reporter activity (RAW-Dual [1]; [4]): 0.906 and 0.939
NF-kB SEAP reporter activity (RAW-Dual [1]; [5]): 1.39 and 1
NF-kB SEAP reporter activity (RAW-Dual [1]; [6]): 0.652 and 1.02

O=C(O)CSc1cc(NS(=O)(=O)c2ccc(Br)cc2)c2ccccc2c1O (library stock concentration (final ~1000-fold dilution): 10 mM)
NF-kB SEAP reporter activity (RAW-Dual [1]; agonist: LPS (TLR4) 0.1 ug/mL): 3.16
NF-kB SEAP reporter activity (RAW-Dual [1]; [4]): 1.31
NF-kB SEAP reporter activity (RAW-Dual [1]; [5]): 1.24
NF-kB SEAP reporter activity (RAW-Dual [1]; [6]): 2.31

CSCCNc1nc(SCCC(F)(F)F)nc2c1ncn2C1OC(COP(=O)(O)OP(=O)(O)C(Cl)(Cl)P(=O)(O)O)C(O)C1O (stereo unspecified)
NF-kB SEAP reporter activity (RAW-Dual [2]; library stock concentration (final ~1000-fold dilution): 10 mM water, cytotoxicity flag (confluency mask): not cytotoxic, agonist: Imiquimod (TLR7) […]): 0.972
NF-kB SEAP reporter activity (RAW-Dual [2]; library stock concentration (final ~1000-fold dilution): 10 mM water, cytotoxicity flag (confluency mask): not cytotoxic, agonist: MPLA (TLR4) […]): 1.04

CSCCNc1nc(SCCC(F)(F)F)nc2c1ncn2C1OC(COP(=O)(O)OP(=O)(O)C(Cl)(Cl)P(=O)(O)O)C(O)C1O (stereo unspecified) (library stock concentration (final ~1000-fold dilution): 10 mM water)
NF-kB SEAP reporter activity (RAW-Dual [1]; agonist: LPS (TLR4) 0.1 ug/mL): 1.15
NF-kB SEAP reporter activity (RAW-Dual [1]; [4]): 1.26
NF-kB SEAP reporter activity (RAW-Dual [1]; [5]): 1.18
NF-kB SEAP reporter activity (RAW-Dual [1]; [6]): 0.935

CCC1OC(=O)C(C)C(OC2CC(C)(OC)C(O)C(C)O2)C(C)C(OC2OC(C)CC(N(C)C)C2O)C(C)(O)CC(C)C(=O)C(C)C(O)C1(C)O.N#CS (stereo unspecified)
NF-kB SEAP reporter activity (RAW-Dual [2]; [8]): 1.07

CCC1OC(=O)C(C)C(OC2CC(C)(OC)C(O)C(C)O2)C(C)C(OC2OC(C)CC(N(C)C)C2O)C(C)(O)CC(C)C(=O)C(C)C(O)C1(C)O.N#CS (stereo unspecified) (library stock concentration (final ~1000-fold dilution): 10 mM)
NF-kB SEAP reporter activity (RAW-Dual [1]; agonist: LPS (TLR4) 0.1 ug/mL): 1.06
NF-kB SEAP reporter activity (RAW-Dual [1]; [4]): 0.88
NF-kB SEAP reporter activity (RAW-Dual [1]; [5]): 1.07
NF-kB SEAP reporter activity (RAW-Dual [1]; [6]): 1.08

COc1cc(CCC(O)CC(O)CCc2ccc(O)c(OC)c2)ccc1O (stereo unspecified)
NF-kB SEAP reporter activity (RAW-Dual [2]; [7]): 1.04
NF-kB SEAP reporter activity (RAW-Dual [2]; [8]): 1.05

COc1cc(CCC(O)CC(O)CCc2ccc(O)c(OC)c2)ccc1O (stereo unspecified) (library stock concentration (final ~1000-fold dilution): 10 mM)
NF-kB SEAP reporter activity (RAW-Dual [1]; agonist: LPS (TLR4) 0.1 ug/mL): 1.41
NF-kB SEAP reporter activity (RAW-Dual [1]; [4]): 1.15
NF-kB SEAP reporter activity (RAW-Dual [1]; [5]): 1.08
NF-kB SEAP reporter activity (RAW-Dual [1]; [6]): 1.06

COC1=CC(c2cc3ccccc3[nH]2)=N/C1=C\c1[nH]c(C)cc1C.CS(=O)(=O)O (library stock concentration (final ~1000-fold dilution): 10 mM)
NF-kB SEAP reporter activity (RAW-Dual [1]; agonist: LPS (TLR4) 0.1 ug/mL): 8.62
NF-kB SEAP reporter activity (RAW-Dual [1]; [4]): 1.9
NF-kB SEAP reporter activity (RAW-Dual [1]; [5]): 2.55
NF-kB SEAP reporter activity (RAW-Dual [1]; [6]): 3.87
